High-throughput results from PubChem.
Nrf2 inh: Nrf2 qHTS screen for inhibitors. A549 ARE-Fluc reporter, luciferase luminescence, 18-24 h. Potency, µM (titrated, usually from 46 µM), usual class: inhibitors. 2.1% of 360,000 active. AID 504444, 2011; note: nearly all actives have a fitted effect of over 60% in size
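In this cell-based qHTS, ARE-driven firefly luciferase in A549 cells reports Nrf2 activity; the luminescent signal after BugLite lysis is the measured value, with a prior CellTiter-Fluor read for cell health.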
TGFb SMAD3 inh: qHTS for Inhibitors of TGF-b | 1.2% of 410,000 active | Potency, µM (highest dose often 46.1 µM), actives largely listed as inhibitors | HepG2 CAGA-GFP TGF-b/SMAD3 reporter, GFP fluorescence, 18 h; TGF-beta stimulated, 500 pg/mL final; note: nearly all actives have a fitted effect of over 65% in size
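Read-out: total well GFP (ex488/em500-530) summed from mean per-cell fluorescence. Cells: HEPG2 CAGA-GFP, 1% FBS DMEM, 18 h at 37 degrees C with 500 pg/mL final TGF-beta. Unstimulated wells served as the full-inhibition control; stimulated DMSO wells = 0%.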
A549 tox-1: Nrf2 qHTS screen for inhibitors: counterscreen for cytotoxicity. A549 ARE-Fluc cells, CellTiter-Fluor viability, 18-24 h. Potency, µM (titrated, usually from 46 µM), most hits filed as inhibitors. 0.16% of 390,000 active
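A549 ARE-Fluc cells in 5% FBS OPTI-MEM, 5000 cells/well, rested 2 h then exposed to compounds in concentration-response for 18-24 h at 37 °C. Viability by CellTiter-Fluor fluorescence (Ex 405/Em 525) after 30 min; luciferase luminescence (BugLite, 15 min, RT) read afterwards.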
HepG2 tox: qHTS for Inhibitors of TGF-b: Cytotox Counterscreen; HepG2 CAGA-GFP viability, ATP luminescence, 18 h; 0.76% of 410,000 active; AID 588856, 2011; Potency, µM (highest dose often 46.1 µM), usual class: cytotoxic
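CellTiter-Glo luminescence gave cytotoxicity after 18 hours at 37 degrees C. The cells were HepG2 CAGA-GFP in 1% FBS DMEM, stimulated with 500 pg/mL TGF-beta after compound addition. %Activity was normalised to no-cell wells (complete cell-killing) and DMSO (no toxicity), and curves were fitted and classified.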
Nrf2 ARE act: qHTS of Nrf2 Activators; AREc32 ARE-luciferase reporter (MCF7-derived line), luminescence, 24 h; Potency, µM (top dose mostly 46.1 µM), hits mostly activators; 0.31% of 410,000 active; note: nearly all actives have a fitted effect of over 65% in size
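For detection, Steady-Glo was added and plates sat 30 min at RT; before that, AREc32_Fluc cells grown overnight in OPTI-MEM/5% FBS had been treated with 23 nL compound for 24 hr at 37 deg C.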
FLuc enzyme inh: Nrf2 qHTS screen for inhibitors: Purified Fluc Biochemical Counterscreen for Hit Validation. purified firefly luciferase, luminescence inhibition. AID 720522, 2013. Potency, µM (titrated, usually from 57.5 µM), most hits filed as inhibitors. 4% of 1,400 active. shares compounds with Nrf2 inh; note: nearly all actives have a fitted effect of over 65% in size
Target sequence (P08659 whole entry, looked up): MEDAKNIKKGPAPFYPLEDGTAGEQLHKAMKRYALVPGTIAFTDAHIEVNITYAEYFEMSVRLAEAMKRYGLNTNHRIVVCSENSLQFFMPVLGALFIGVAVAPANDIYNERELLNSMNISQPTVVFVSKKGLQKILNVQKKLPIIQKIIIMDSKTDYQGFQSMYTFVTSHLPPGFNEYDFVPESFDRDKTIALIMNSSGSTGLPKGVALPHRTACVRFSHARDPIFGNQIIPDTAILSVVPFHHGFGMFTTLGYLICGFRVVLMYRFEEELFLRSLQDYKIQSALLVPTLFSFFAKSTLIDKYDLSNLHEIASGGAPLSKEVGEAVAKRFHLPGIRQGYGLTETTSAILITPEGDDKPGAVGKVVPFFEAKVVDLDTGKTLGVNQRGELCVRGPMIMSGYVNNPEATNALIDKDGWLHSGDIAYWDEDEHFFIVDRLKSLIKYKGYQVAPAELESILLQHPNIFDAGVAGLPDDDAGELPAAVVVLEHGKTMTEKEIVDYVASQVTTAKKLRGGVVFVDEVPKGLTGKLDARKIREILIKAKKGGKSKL
A549 tox-2: Nrf2 qHTS screen for inhibitors: A549 ARE-Fluc Cytotoxicity Counterscreen for Hit Validation; shares compounds with Nrf2 inh; A549 ARE-Fluc cells, cytotoxicity counterscreen; Potency, µM (top dose mostly 46.1 µM), usual class: inhibitors; 2% of 1,400 active; AID 720523, 2013;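 note: cells exposed to compounds for 18 to 24 hours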
Nrf2 ARE inh: Nrf2 qHTS screen for inhibitors: Nrf2 A549 ARE-Fluc Confirmation Assay for Hit Validation; shares compounds with Nrf2 inh; A549 ARE-firefly luciferase reporter, luminescence; Potency, µM (top dose mostly 46.1 µM), actives largely listed as inhibitors; 74% of 1,400 active; AID 720524, 2013; note: nearly all actives have a fitted effect of over 65% in size
Of the large screens only hits and unclear results are named; the others gave an inactive call (follow-up assays come after a bar, where shown). Rows were chosen to be rich in hits. Some 3.6% of all compounds tested hit in one or more screens of this group. Calls come from the whole dose curve; as a rule, active = well fitted curve in the direction sought with a large enough effect; inconclusive = small, poorly fitted or top-dose-only effect, or another doubt; inactive = no such curve, though single readings can be large; an effect the other way counts as inactive or inconclusive.

CCN1CCN(c2cc(N3CCCC3)c(F)cc2[N+](=O)[O-])CC1	none
COc1ccc(CN2CCN(C(=O)Cc3ccccc3)CC2)cc1OC	none (no result: Nrf2 inh, A549 tox-1)
CC(=O)O[C@H]1CC[C@]2(C=O)C3CC[C@]4(C)[C@@H](C5=CC(=O)OC5)CC[C@]4(O)C3CC[C@]2(O)C1 (stereo not given in full)	Nrf2 inh 0.26µM, TGFb SMAD3 inh 11µM (no result: Nrf2 ARE act) | FLuc enzyme inh inactive | A549 tox-2 inconclusive | Nrf2 ARE inh 0.37µM
CC1=CC(O)C(O)C2(C)C1CC1OC(=O)CC3C(C)C(O)C(=O)C2C13CO (stereo not given)	Nrf2 inh 2.1µM, TGFb SMAD3 inh inconclusive, A549 tox-1 inconclusive | FLuc enzyme inh inactive | A549 tox-2 inactive
O=C(Cc1ccccc1)N1CCN(Cc2ccc(Cl)cc2)CC1	none
CCCCNS(=O)(=O)c1ccc(OCC(=O)N2CCN(Cc3ccc4c(c3)OCO4)CC2)cc1	Nrf2 inh 4.6µM, A549 tox-1 inconclusive | FLuc enzyme inh inactive | A549 tox-2 inactive | Nrf2 ARE inh inconclusive
C[C@H]1O[C@@H](OC2CC[C@]3(C=O)[C@H]4CC[C@]5(C)[C@@H](C6=CC(=O)OC6)CC[C@]5(O)[C@@H]4CC[C@]3(O)C2)CC2OC(C)(C)OC21 (stereo not given in full)	Nrf2 inh 0.16µM, TGFb SMAD3 inh 2µM, A549 tox-1 inconclusive | FLuc enzyme inh inactive | A549 tox-2 inconclusive | Nrf2 ARE inh 0.065µM
O=C(c1cc(F)ccc1F)C1CCCN(Cc2ccc3nonc3c2)C1 (stereo not given)	Nrf2 inh inconclusive
COc1cccc(NC(=O)CCc2nc(-c3ccc(C(C)(C)C)cc3)no2)c1	Nrf2 inh 0.26µM | FLuc enzyme inh 2.4µM | A549 tox-2 inactive | Nrf2 ARE inh 0.92µM
Cc1cc2c(cc1C)-n1c(-c3ccccc3)c3c(=O)n(C)c(=O)n(C)c3c1C(c1ccco1)N2 (stereo not given)	Nrf2 inh inconclusive
COc1ccc(NC(=O)CCc2nc(C3=CCN(Cc4cccc(C)c4)CC3)no2)c(OC)c1	none (no result: Nrf2 inh)
CN(C(=O)Cc1ccc2c(c1)OCO2)C1CCCN(Cc2ccccc2F)C1 (stereo not given)	none
COc1ccccc1N=c1scc(-c2ccc(S(=O)(=O)N3CCCC3)cc2)n1C	Nrf2 inh 3.7µM, TGFb SMAD3 inh inconclusive | FLuc enzyme inh inactive | A549 tox-2 inactive | Nrf2 ARE inh 6.5µM
C=CCn1c(O)c(C(C)=NCc2cccnc2)c(=O)[nH]c1=O	none
COc1ccc(CNC(=O)CSCc2cnn(-c3ccccc3)c2-n2cccc2)cc1OC	Nrf2 inh 9.2µM, TGFb SMAD3 inh inconclusive | FLuc enzyme inh inactive | A549 tox-2 inactive | Nrf2 ARE inh 8.2µM
CC(C)(O)/C=C/C(=O)[C@](C)(O)C1[C@H](O)C[C@@]2(C)C3CC=C4C(C[C@H](O)[C@@H](O)C4(C)C)[C@]3(C)C(=O)C[C@]12C (stereo not given in full)	Nrf2 inh 0.41µM, TGFb SMAD3 inh 0.71µM, A549 tox-1 inconclusive | FLuc enzyme inh inactive | A549 tox-2 inconclusive | Nrf2 ARE inh 1.3µM
C=CCn1c(O)c(C(C)=NCc2cc(OC)cc(OC)c2)c(=O)[nH]c1=O	Nrf2 inh 7.3µM, HepG2 tox 7.1µM | FLuc enzyme inh inactive | A549 tox-2 inactive | Nrf2 ARE inh 15µM
